Assay results: publication PMC7862700, “An all-to-all approach to the identification of sequence-specific readers for epigenetic DNA modifications on cytosine”

How the values were obtained:
Assay in all cases: DAPPL (digital affinity profiling via proximity ligation, sequencing); 10 mM Tris-HCl pH 7.5, 50 mM NaCl, 1 mM DTT, 4% glycerol, room temperature, 30 min; GST-TFs on glutathione beads, 16-mer random dsDNA library, 0.1% formaldehyde crosslink after washing; high values mean tight binding
[1] = target: T1, FEV (Homo sapiens, UniProt Q99581 1-238); details: protein: recombinant; tags: N-terminal GST; dsDNA, one strand shown
T1 sequence: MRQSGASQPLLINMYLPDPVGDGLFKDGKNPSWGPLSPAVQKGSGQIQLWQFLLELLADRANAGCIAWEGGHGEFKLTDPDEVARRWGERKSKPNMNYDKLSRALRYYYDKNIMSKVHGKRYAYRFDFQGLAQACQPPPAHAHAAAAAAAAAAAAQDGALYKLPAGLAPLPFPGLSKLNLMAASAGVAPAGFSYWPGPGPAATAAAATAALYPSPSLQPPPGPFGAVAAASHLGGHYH
Outline: (§1)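 Each value of binding signal is a hexamer's read frequency for a factor divided by the same hexamer's frequency in the tag-only sample. Barcoded, bead-captured GST fusions of human transcription factors made in yeast were pooled with that sample and incubated with 200 nmole of a random double-stranded 16-mer DNA library in Tris/NaCl/DTT/glycerol buffer at room temperature for 30 min. Washing, 0.1% formaldehyde crosslinking, proximity ligation, PCR and Illumina NextSeq500 sequencing followed.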

[2] = target: ETV5 (Homo sapiens, UniProt P41161 1-510); details: protein: recombinant; tags: N-terminal GST; dsDNA, one strand shown
ETV5, sequence (P41161 whole entry): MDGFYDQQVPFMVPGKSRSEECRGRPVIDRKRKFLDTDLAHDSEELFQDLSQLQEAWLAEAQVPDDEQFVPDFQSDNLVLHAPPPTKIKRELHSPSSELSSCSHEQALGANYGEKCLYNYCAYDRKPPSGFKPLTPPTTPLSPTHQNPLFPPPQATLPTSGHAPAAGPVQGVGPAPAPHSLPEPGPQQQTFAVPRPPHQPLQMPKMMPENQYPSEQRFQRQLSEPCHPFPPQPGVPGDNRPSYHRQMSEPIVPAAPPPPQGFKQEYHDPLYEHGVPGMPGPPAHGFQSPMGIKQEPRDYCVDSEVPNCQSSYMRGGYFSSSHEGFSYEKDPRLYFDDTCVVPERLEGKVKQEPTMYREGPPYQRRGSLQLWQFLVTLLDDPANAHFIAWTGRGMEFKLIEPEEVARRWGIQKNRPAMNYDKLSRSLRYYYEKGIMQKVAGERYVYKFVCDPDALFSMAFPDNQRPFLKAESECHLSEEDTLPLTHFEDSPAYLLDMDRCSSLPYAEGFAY
Outline: as §1

[3] = target: HSF1 (Homo sapiens, UniProt Q00613 1-529); details: protein: recombinant; tags: N-terminal GST; chain copies: 3; dsDNA, one strand shown
HSF1, sequence (Q00613 whole entry): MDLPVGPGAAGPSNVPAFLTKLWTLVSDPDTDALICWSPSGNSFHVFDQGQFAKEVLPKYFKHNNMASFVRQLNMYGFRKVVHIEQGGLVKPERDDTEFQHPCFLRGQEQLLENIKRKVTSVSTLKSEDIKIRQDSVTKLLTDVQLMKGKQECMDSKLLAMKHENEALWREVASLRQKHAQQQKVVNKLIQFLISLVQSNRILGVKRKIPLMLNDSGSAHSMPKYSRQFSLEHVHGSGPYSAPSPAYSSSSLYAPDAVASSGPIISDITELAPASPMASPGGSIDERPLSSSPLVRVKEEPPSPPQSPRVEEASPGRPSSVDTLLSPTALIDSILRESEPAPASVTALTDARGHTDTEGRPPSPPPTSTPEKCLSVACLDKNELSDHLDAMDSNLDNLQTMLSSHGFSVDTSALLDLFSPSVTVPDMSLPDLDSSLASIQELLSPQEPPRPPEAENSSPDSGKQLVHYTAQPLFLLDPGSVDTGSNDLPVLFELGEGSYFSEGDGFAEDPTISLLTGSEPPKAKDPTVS
Outline: as §1

[4] = target: T2, SPIC (Homo sapiens, UniProt Q8N5J4 1-248); details: protein: recombinant; tags: N-terminal GST; dsDNA, one strand shown
T2 sequence: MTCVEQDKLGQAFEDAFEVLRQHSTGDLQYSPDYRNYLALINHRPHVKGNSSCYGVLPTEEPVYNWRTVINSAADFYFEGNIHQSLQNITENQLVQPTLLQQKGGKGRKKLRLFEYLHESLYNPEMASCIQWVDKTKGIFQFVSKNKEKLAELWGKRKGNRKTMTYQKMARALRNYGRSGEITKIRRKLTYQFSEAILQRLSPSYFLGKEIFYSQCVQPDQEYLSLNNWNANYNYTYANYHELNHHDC
Outline: as §1

[5] = target: ELF4 (Homo sapiens, UniProt Q99607 1-663); details: protein: recombinant; tags: N-terminal GST; dsDNA, one strand shown
ELF4, sequence (Q99607 whole entry): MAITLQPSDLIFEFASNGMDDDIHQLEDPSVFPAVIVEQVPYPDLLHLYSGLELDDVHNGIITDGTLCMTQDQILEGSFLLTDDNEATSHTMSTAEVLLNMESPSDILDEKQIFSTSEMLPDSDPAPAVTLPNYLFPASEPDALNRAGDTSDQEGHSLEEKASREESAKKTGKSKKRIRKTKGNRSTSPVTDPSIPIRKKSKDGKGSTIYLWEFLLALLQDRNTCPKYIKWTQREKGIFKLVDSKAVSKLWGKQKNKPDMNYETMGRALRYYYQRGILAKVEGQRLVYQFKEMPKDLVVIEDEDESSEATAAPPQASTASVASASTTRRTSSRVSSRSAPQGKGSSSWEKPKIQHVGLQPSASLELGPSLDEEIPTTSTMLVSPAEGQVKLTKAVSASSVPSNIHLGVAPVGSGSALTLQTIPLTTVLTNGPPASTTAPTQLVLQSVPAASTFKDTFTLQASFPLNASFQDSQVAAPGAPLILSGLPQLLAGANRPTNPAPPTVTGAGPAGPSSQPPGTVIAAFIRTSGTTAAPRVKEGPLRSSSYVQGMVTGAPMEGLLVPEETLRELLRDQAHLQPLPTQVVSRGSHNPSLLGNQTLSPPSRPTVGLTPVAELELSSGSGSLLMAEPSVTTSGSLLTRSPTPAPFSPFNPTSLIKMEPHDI
Outline: as §1

[6] = target: T3, ELK4 (Homo sapiens, UniProt P28324-2 1-405); details: protein: recombinant; tags: N-terminal GST; dsDNA, one strand shown
T3 sequence: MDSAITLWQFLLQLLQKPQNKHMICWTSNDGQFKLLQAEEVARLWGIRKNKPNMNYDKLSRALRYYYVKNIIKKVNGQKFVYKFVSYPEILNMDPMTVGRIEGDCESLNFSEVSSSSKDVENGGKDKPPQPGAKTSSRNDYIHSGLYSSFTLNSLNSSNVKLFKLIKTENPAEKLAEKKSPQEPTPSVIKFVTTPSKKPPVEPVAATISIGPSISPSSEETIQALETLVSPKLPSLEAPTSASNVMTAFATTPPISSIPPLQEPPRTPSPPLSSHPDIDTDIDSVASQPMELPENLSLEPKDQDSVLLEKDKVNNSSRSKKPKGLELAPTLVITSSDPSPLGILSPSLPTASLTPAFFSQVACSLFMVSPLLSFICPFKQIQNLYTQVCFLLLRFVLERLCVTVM
Outline: as §1

[7] = target: T4, ETV2 (Homo sapiens, UniProt O00321 1-342); details: protein: recombinant; tags: N-terminal GST; dsDNA, one strand shown
T4 sequence: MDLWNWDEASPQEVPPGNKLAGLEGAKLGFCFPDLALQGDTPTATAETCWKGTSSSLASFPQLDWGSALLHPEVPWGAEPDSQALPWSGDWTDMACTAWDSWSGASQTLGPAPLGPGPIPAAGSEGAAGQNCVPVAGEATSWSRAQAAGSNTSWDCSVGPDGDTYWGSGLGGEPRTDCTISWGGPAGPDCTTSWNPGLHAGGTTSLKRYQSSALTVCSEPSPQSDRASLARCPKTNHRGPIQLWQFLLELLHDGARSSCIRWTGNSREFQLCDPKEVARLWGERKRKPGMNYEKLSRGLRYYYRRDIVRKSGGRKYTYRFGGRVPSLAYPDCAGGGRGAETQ
Outline: as §1

[8] = target: T5, ELF3 (Homo sapiens, UniProt P78545 1-371); details: protein: recombinant; tags: N-terminal GST; dsDNA, one strand shown
T5 sequence: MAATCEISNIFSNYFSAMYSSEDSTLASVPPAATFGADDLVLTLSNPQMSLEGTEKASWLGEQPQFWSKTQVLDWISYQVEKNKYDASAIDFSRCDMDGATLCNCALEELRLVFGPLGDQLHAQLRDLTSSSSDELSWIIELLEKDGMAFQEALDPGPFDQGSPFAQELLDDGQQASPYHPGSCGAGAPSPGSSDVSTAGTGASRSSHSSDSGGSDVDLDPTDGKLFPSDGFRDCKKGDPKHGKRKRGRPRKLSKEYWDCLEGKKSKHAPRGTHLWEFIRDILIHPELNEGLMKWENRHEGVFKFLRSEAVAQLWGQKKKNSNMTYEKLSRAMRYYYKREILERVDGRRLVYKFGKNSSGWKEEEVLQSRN
Outline: as §1

[9] = target: CRX (Homo sapiens, UniProt O43186 1-299); details: protein: recombinant; tags: N-terminal GST; dsDNA, one strand shown
CRX, sequence (O43186 whole entry): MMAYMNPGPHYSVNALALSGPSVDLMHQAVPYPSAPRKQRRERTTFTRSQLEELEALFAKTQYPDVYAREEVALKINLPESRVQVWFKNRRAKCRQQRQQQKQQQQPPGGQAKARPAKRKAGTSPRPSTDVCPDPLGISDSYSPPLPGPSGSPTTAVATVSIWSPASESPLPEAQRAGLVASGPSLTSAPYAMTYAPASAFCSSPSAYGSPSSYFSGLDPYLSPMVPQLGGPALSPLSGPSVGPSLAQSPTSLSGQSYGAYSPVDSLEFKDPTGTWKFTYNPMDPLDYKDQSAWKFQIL
Outline: as §1

[10] = target: ETV1 (Homo sapiens, UniProt P50549 1-477); details: protein: recombinant; tags: N-terminal GST; dsDNA, one strand shown
ETV1, sequence (P50549 whole entry): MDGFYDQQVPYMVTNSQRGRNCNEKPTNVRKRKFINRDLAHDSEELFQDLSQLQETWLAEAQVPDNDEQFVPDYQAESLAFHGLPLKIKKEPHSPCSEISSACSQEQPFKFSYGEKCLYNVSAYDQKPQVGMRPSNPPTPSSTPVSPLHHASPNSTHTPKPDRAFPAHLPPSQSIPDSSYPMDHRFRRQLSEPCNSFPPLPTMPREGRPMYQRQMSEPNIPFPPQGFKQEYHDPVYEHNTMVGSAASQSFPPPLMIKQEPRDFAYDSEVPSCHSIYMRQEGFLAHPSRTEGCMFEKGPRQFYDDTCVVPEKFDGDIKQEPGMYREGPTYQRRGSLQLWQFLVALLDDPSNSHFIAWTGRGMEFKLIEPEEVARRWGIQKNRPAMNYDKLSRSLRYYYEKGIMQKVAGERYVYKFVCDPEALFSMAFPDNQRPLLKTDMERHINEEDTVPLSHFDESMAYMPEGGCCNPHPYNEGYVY
Outline: as §1

[11] = target: T6, ERF (Homo sapiens, UniProt P50548 1-548); details: protein: recombinant; tags: N-terminal GST; dsDNA, one strand shown
T6 sequence: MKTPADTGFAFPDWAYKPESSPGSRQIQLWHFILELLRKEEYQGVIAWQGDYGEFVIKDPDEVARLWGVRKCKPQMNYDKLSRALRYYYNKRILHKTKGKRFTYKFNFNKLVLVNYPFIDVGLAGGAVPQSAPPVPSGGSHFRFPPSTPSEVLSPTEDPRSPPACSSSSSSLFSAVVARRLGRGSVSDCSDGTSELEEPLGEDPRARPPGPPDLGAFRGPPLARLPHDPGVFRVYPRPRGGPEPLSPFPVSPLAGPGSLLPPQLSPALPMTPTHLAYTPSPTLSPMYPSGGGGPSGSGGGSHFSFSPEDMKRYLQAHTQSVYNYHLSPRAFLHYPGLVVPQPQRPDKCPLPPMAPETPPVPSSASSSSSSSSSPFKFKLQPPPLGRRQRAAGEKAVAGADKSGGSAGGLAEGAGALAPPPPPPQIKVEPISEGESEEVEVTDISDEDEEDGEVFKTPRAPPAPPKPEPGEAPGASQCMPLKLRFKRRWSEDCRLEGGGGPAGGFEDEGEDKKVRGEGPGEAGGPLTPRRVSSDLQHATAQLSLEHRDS
Outline: as §1

[12] = target: T7, ETV3L (Homo sapiens, UniProt Q6ZN32 1-361); details: protein: recombinant; tags: N-terminal GST; dsDNA, one strand shown
T7 sequence: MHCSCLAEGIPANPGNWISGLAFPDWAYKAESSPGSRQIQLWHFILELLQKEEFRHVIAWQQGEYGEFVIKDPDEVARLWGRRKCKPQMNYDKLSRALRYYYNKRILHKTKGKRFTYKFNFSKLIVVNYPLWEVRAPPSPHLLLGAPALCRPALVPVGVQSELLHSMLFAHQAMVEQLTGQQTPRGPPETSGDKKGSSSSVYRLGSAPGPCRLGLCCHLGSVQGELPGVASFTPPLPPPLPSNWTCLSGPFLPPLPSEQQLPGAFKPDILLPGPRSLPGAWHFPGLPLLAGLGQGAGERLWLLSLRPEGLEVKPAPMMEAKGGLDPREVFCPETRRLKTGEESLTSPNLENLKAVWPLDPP
Outline: as §1

[13] = target: T8, ETS2 (Homo sapiens, UniProt P15036 1-469); details: protein: recombinant; tags: N-terminal GST; dsDNA, one strand shown
T8 sequence: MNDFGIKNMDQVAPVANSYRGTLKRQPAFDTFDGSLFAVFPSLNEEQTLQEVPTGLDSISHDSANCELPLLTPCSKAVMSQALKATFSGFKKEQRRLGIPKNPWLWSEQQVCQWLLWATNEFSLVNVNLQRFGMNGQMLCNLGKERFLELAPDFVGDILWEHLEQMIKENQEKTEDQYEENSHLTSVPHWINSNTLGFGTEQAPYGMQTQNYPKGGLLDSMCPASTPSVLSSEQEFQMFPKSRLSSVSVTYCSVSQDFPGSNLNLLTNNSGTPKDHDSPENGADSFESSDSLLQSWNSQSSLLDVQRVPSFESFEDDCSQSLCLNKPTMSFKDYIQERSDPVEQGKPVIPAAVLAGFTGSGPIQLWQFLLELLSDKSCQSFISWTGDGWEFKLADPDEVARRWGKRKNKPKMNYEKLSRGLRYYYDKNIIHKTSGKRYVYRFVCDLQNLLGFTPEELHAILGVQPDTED
Outline: as §1

[14] = target: T9, SPDEF (Homo sapiens, UniProt O95238 1-335); details: protein: recombinant; tags: N-terminal GST; dsDNA, one strand shown
T9 sequence: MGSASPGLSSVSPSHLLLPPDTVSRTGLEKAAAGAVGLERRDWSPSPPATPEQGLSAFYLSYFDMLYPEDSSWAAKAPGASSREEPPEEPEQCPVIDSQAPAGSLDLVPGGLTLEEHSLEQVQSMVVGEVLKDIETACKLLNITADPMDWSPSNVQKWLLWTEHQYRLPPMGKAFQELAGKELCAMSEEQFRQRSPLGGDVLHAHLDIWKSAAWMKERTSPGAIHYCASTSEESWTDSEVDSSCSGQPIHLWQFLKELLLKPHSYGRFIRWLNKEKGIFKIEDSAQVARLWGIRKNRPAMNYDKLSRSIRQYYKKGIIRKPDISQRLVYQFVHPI
Outline: as §1

[15] = target: T10, ETV7 (Homo sapiens, UniProt Q9Y603 1-341); details: protein: recombinant; tags: N-terminal GST; dsDNA, one strand shown
T10 sequence: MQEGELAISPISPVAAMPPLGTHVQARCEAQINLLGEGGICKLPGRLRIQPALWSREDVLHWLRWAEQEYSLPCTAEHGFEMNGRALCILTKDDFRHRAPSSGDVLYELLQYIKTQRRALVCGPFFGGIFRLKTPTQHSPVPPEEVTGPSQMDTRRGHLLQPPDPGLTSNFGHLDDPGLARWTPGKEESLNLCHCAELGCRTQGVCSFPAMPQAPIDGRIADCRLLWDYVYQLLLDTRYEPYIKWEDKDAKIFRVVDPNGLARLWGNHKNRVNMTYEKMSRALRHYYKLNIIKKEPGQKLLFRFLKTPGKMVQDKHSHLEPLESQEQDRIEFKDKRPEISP
Outline: as §1

[16] = target: T11, ELF5 (Homo sapiens, UniProt Q9UKW6-2 1-255); details: protein: recombinant; tags: N-terminal GST; dsDNA, one strand shown
T11 sequence: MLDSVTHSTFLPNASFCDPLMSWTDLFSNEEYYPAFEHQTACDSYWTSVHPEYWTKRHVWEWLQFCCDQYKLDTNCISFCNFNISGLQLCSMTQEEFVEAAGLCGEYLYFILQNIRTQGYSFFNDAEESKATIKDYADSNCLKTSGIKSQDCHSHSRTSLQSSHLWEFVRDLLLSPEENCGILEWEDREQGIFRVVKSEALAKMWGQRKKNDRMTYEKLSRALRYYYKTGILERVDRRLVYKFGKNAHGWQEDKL
Outline: as §1

[17] = target: T12, ETV3 (Homo sapiens, UniProt P41162-2 1-143); details: protein: recombinant; tags: N-terminal GST; dsDNA, one strand shown
T12 sequence: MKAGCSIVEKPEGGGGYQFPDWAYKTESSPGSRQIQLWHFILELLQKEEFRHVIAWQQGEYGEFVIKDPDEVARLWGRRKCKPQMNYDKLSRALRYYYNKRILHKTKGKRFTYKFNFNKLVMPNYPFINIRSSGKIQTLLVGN
Outline: as §1

[18] = target: ETV6 (Homo sapiens, UniProt P41212 1-452); details: protein: recombinant; tags: N-terminal GST; dsDNA, one strand shown
ETV6, sequence (P41212 whole entry): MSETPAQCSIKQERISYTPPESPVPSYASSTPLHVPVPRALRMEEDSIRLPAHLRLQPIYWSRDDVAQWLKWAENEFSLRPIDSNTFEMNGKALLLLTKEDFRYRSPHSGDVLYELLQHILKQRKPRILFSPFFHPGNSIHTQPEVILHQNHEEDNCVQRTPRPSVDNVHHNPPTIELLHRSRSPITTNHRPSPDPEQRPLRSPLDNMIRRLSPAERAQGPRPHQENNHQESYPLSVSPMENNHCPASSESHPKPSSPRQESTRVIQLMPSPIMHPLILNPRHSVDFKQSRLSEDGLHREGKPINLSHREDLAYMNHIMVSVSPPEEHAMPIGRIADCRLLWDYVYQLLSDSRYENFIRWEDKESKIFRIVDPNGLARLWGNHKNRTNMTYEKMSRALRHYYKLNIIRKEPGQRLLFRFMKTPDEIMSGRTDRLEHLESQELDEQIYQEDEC
Outline: as §1

ATTCTA
binding signal [1]: 1.14 fold enrichment (6-mer frequency, TF over GST control)
binding signal [2]: 1.16 fold enrichment (6-mer frequency, TF over GST control)
binding signal [3]: 3.09 fold enrichment (6-mer frequency, TF over GST control)
binding signal [4]: 1.26 fold enrichment (6-mer frequency, TF over GST control)
binding signal [5]: 1.2 fold enrichment (6-mer frequency, TF over GST control)
binding signal [6]: 1.32 fold enrichment (6-mer frequency, TF over GST control)
binding signal [7]: 1.26 fold enrichment (6-mer frequency, TF over GST control)
binding signal [8]: 1.24 fold enrichment (6-mer frequency, TF over GST control)
binding signal [9]: 1.84 fold enrichment (6-mer frequency, TF over GST control)
binding signal [10]: 1.2 fold enrichment (6-mer frequency, TF over GST control)
binding signal [11]: 1.32 fold enrichment (6-mer frequency, TF over GST control)
binding signal [12]: 1.22 fold enrichment (6-mer frequency, TF over GST control)
binding signal [13]: 1.3 fold enrichment (6-mer frequency, TF over GST control)
binding signal [14]: 1.23 fold enrichment (6-mer frequency, TF over GST control)
binding signal [15]: 1.28 fold enrichment (6-mer frequency, TF over GST control)
binding signal [16]: 1.15 fold enrichment (6-mer frequency, TF over GST control)
binding signal [17]: 1.2 fold enrichment (6-mer frequency, TF over GST control)
binding signal [18]: 1.15 fold enrichment (6-mer frequency, TF over GST control)
